# Assay outcomes from PubChem BioAssay.
# Rows were chosen to be rich in hits. Some 2.8% of all compounds tested hit in one or more screens of this group.
# PAFAH1B3 FP inh: blocks human PAF acetylhydrolase 1B catalytic subunit 3; Q15102; recombinant PAFAH1B3, FP-rhodamine probe, fluorescence polarization; inhibition, % at 3.39 µM; 340,000 tested, 0.28% active; AID 492972;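 active = inhibition above the screen-wide average of all tested compounds plus 3 SD, cut at about 25% in these data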;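 also: 0% = enzyme with DMSO only and 100% = wells lacking PAFAH1B3 protein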
# pPAFAH FP inh: pPAFAH (human) enzyme inhibition. recombinant pPAFAH, FP-rhodamine probe fluorescence polarization. inhibition, % at 3.39 µM. 330,000 tested, 1.5% active;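 active = inhibition above the mean inhibition across the screen plus 3 SD, cut at about 25% in these data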;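 also: inhibitors block binding of the rhodamine activity-based probe so polarization drops; 0% = enzyme with DMSO and 100% = wells lacking pPAFAH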
# Fam108B counter: blocks mouse Fam108B hydrolase in RBBP9 counter-screen; recombinant Fam108B, FP-Rh probe fluorescence polarization; inhibition, % at 9.51 µM; 300,000 tested, 0.33% active; AID 1947;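 active = inhibition above the screen mean inhibition plus 3 SD, computed separately per campaign, cut at about 18% in these data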;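 also: inhibitors lower polarization as less probe binds the enzyme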
# PME-1 inh: PME-1 (human) inhibition | Q9Y570 | recombinant PME-1, FP-Rh probe fluorescence polarization | inhibition, % at 5.9 µM | 320,000 tested, 0.53% active | AID 2130;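 active = inhibition above the campaign mean of all compounds plus 3 SD, cut at about 26% in these data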;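 also: competitive labeling of PME-1 active site by serine hydrolase directed probe; 0% = PME-1 with DMSO and 100% = wells lacking PME-1 enzyme; inhibitors block probe labeling so polarization falls and inhibition rises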
# Target sequence (Q9Y570 whole entry, looked up): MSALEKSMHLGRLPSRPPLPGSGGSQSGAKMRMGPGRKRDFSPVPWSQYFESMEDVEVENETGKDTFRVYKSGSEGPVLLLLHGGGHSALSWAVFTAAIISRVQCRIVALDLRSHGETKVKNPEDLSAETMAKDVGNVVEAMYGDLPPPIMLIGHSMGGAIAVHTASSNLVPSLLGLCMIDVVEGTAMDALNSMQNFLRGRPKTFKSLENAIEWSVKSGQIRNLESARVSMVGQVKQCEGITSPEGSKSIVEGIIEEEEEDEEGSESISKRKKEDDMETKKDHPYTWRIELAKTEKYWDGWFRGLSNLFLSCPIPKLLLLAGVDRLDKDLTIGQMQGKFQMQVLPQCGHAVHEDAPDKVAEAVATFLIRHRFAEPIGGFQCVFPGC
# PAFAH1B2 inh: blocks human PAF acetylhydrolase 1b catalytic subunit 2; P68402; recombinant PAFAH1B2, FP-rhodamine activity probe, fluorescence polarization; inhibition, % at 3.39 µM; 340,000 tested, 1.2% active; AID 492953;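 active = inhibition above the mean of all tested compounds plus 3 SD, cut at about 24% in these data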;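 also: 0% = enzyme with DMSO and 100% = wells lacking PAFAH1B2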
# Target sequence (P68402 whole entry, looked up): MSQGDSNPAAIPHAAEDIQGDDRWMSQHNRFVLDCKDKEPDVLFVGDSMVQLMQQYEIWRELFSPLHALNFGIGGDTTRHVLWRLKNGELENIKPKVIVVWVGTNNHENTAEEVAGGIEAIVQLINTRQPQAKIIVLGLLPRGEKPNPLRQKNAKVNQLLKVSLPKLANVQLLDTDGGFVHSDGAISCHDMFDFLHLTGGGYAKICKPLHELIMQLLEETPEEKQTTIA
# PAFAH2 inh: PAFAH2 (human) inhibition; Q99487; recombinant PAFAH2, FP-rhodamine activity probe, fluorescence polarization; inhibition, % at 3.39 µM; 340,000 tested, 0.99% active;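 active = inhibition above the mean over all tested compounds plus 3 SD, cut at about 30% in these data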;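 also: inhibitors block probe labeling of enzyme so polarization drops; 0% = enzyme with DMSO and 100% = wells lacking PAFAH2 protein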
# Fam108b inh conf: Fam108b (mouse) hydrolase inhibition, confirmation assay; shares compounds with Fam108B counter; AID 1978; inhibition, % at 9.51 µM; 930 tested, 44% active; recombinant Fam108b, FP-Rh probe fluorescence polarization;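 active = inhibition above a limit from the primary screen, the mean over all compounds plus 3 SD, cut at about 19% in these data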;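 also: 0% = median of active Fam108b wells and 100% = catalytically dead S170A mutant; inhibitors free the probe so polarization falls as inhibition rises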
# Fam108b ABPP HTS: mouse ABHD17B inhibition. shares compounds with Fam108B counter. recombinant Fam108b, gel-based ABPP, fluorophosphonate probe. inhibition, % at 20 µM. 260 tested, 44% active; in the data active = inhibition above about 40%
# Active calls of the source: *; . = no result shown.
SMILES,PAFAH1B3 FP inh,pPAFAH FP inh,Fam108B counter,PME-1 inh,PAFAH1B2 inh,PAFAH2 inh,Fam108b inh conf,others
O=C(Nc1ccc(Cl)cn1)c1ccc2nccnc2c1,3,9,4,7,4,2,.,
S=C(NCc1ccccc1)NCc1cccc(CNC(=S)NCc2ccccc2)c1,-20,1,36*,35*,-13,-8,25*,
Cc1[nH]c2c(C)cccc2c1CCNC(=O)c1ccc2c(c1[N+](=O)[O-])C(=O)c1ccccc1C2=O,40*,21,23*,31*,12,20,30*,Fam108b ABPP HTS=60*
O=C(NCc1ccc2c(c1)OCO2)C1CC(=O)N(CCc2ccc(Cl)cc2)C1 (centres undefined),-1,3,-2,4,5,-5,.,
CCCCn1c(NC(=O)c2ccccc2Cl)c(C#N)c2nc3ccccc3nc21,60*,27*,38*,27*,36*,37*,54*,Fam108b ABPP HTS=10
O=[N+]([O-])c1cccc(-c2csc(NN=Cc3cccc(O)c3)n2)c1,.,.,.,.,.,.,.,Fam108b ABPP HTS=0
Cc1ccc(C2C3=C(CC(C)(C)CC3=O)N=C3c4ccccc4C(=O)C32)cc1 (centres undefined),18,15,23*,11,17,18,15,
O=C(Nc1ccc(Oc2ccc(Cl)cc2)c(Cl)c1)c1cc(I)cc(I)c1O,13,11,18*,8,-3,-14,-2,
COc1ccc(/C=N/NC(=O)c2cc(C34CC5CC(CC(C5)C3)C4)[nH]n2)cc1O,-1,13,24*,-8,29*,6,3,
Cc1cccc(C(=O)Oc2ccccc2/C=N/Nc2ccc([N+](=O)[O-])cc2)c1,7,0,25*,21,6,8,1,
O=C(NCC1CC1)c1ccc(Nc2nc3ccc(Br)cc3[nH]2)cc1,24,19,19*,7,18,-16,48*,Fam108b ABPP HTS=75*
COc1ccc(OC)c(NC(=O)CSc2sc3c(O)cc(=O)[nH]c3c2C#N)c1,7,20,5,-14,8,25,.,
COc1ccc(CNC(=O)COC(=O)CCOc2ccccc2)cc1,-6,13,0,5,-1,-8,.,
CN(C)CCCN1c2ccccc2Sc2ccc(C(F)(F)F)cc21,11,11,0,-1,8,-12,.,
N#Cc1cccc(NC(=O)CSc2ccc3c4c(cccc24)C(=O)c2ccccc2-3)c1,27*,23,35*,10,30*,36*,21*,
O=S(=O)(Nc1ccccc1C(F)(F)F)c1ccc(-c2ccccn2)s1,-1,.,.,.,4,-1,.,
Cc1nc2ccccc2c(=O)n1/N=C/C=C/c1ccccc1,7,2,24*,1,0,4,83*,
Cn1c(O)c(C=NNC(=O)c2cc3ccccc3cc2O)c2ccccc21,.,.,.,.,.,.,.,Fam108b ABPP HTS=55*
O=C(CCCN1C(=O)/C(=C/c2ccccc2)SC1=S)Nc1ccccc1O,7,-3,3,-11,0,2,.,
O=C(Nc1cccc(Cl)c1)Nc1sccc1-c1nc2ccccc2s1,.,2,27*,3,.,.,20*,
CC(Sc1nnc(NC2CCCCC2)s1)C(=O)Nc1ccc2c(c1)C(=O)c1ccccc1C2=O (centres undefined),1,6,27*,32*,1,-10,5,
COc1cc(C(O)c2nc3ccccc3s2)cc(OC)c1OC (centres undefined),1,0,1,6,2,2,.,
COC(=O)c1ccccc1Nc1ccccc1,3,4,4,-1,-1,0,.,
COc1ccccc1NC(=O)NC1(C)CCS(=O)(=O)C1 (centres undefined),3,.,.,.,1,6,.,
CCOc1ccccc1NC(=O)CSc1nc2cc(O)ccc2c(=O)n1-c1ccc(OC)c(OC)c1,-3,0,-1,4,-1,0,.,
SMILES,PAFAH1B3 FP inh,pPAFAH FP inh,Fam108B counter,PME-1 inh,PAFAH1B2 inh,PAFAH2 inh,Fam108b inh conf,others
CN(CCOc1ccccc1)CC(=O)Nc1cccc(C#N)c1,1,4,1,-2,5,1,.,
O=C(/C=C/c1ccccc1)COC(=O)c1ccccc1,10,.,.,.,7,12,.,
O=C(Nc1ccc(N2CCCC2)c(S(=O)(=O)Nc2cccc(C(F)(F)F)c2)c1)c1cccs1,9,3,21*,8,0,-30,33*,Fam108b ABPP HTS=85*
Nc1ccc(-c2cnc(-c3ccc(N)cc3)nc2)cc1,7,6,-6,10,1,-2,.,
O=C(NCCS(=O)(=O)N1CCN(c2ccccc2F)CC1)c1cccs1,1,4,-1,-5,1,4,.,
COc1cc2c(cc1NC(=O)Nc1ccccc1)oc1ccccc12,12,1,33*,31*,-1,-24,43*,Fam108b ABPP HTS=90*
O=C1C(SCCO)=C(SCCO)C(=O)c2ccccc21,47*,4,51*,31*,46*,50*,66*,Fam108b ABPP HTS=90*
COc1ccc(CC(=O)Nc2cc(Cl)ccc2C(=O)O)cc1,7,-4,3,-3,2,1,.,
N#Cc1c(Cl)c(Cl)c2nnc(-c3ccc(Br)cc3)n2c1Cl,.,17,19*,17,.,.,10,
CC(C)Oc1ccc(CCC(=O)N/N=C/c2ccc3c(c2)OCO3)cc1,10,24,25*,41*,1,6,0,
CC(=O)NC(=S)Nc1ccc(-c2nc3ccc(C)cc3s2)cc1,4,-3,-5,0,-9,-1,.,
COc1ccc(Oc2nc(-c3cccnc3)nc3ccccc23)cc1,1,-2,-5,-11,-1,-9,.,
O=C(c1ccc([N+](=O)[O-])cc1)N(Cc1cccs1)C1CCS(=O)(=O)C1 (centres undefined),-9,-3,3,-7,0,0,.,
COc1cc(/C=N/NC(=O)c2cc3c(ccc4ccccc43)o2)cc(OC)c1O,11,13,27*,34*,8,-9,20*,
Cc1c(N/C(=N/S(=O)(=O)c2ccccc2)c2ccc(Cl)cc2)c(=O)n(-c2ccccc2)n1C,3,3,-1,5,4,-1,.,
O=S(=O)(c1ccsc1)N1CC=C(c2ccccc2)CC1,10,1,3,7,4,11,.,
Cn1ccnc1C(=O)c1ccccc1Cl,1,0,52*,-3,0,8,-7,
NS(=O)(=O)c1ccc(NC(=O)COc2ccc(C(=O)c3ccc(F)cc3)cc2)cc1,-16,-6,-38,-52,-13,-38,.,
COc1ccc(Cl)cc1Nc1nc(-c2sc(NC(=O)c3ccco3)nc2C)cs1,8,24,19*,12,8,8,6,
O=C1c2c(O)cccc2Cc2cccc(O)c21,10,15,22*,37*,12,4,43*,
